Test results from PubChem BioAssay (NCI).
The panel holds about 79,000 compounds, 15% with a hit somewhere; the sample as a whole holds those more often. Values without a mark were called inactive. The source made the active and inactive calls. No stated cut-off is given here; in the data, active means growth inhibition above about 70%; inactive means the rest.

What was measured:
[1] = NCI Yeast Anticancer Drug Screen. Data for the wt2 strain (AID 169);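 further: 0% = growth of vehicle-treated yeast cultures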; conditions: S. cerevisiae wt2 strain growth inhibition, hits give high values
Outline: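 Against vehicle-treated controls, the growth of yeast exposed to each compound was compared, and the inhibition was recorded.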

[2] = NCI Yeast Anticancer Drug Screen. Data for the mlh1 strain (AID 171);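 further: 0% = growth of vehicle-treated control cultures of the same strain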; conditions: S. cerevisiae mlh1 strain growth inhibition, hits give high values
Outline: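 Measured: yeast growth. Reference: vehicle-treated controls. Organism: strain with a defined alteration affecting DNA damage repair or cell cycle control, treated with compound.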

[3] = NCI Yeast Anticancer Drug Screen. Data for the sgs1 strain (AID 173);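 further: 0% = growth of vehicle-only control cultures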; conditions: S. cerevisiae sgs1 mutant, hits give high values
Outline: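 Each compound was added to cultures of the altered yeast strain. Growth was recorded, and inhibition was derived by comparison with vehicle controls.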

[4] = NCI Yeast Anticancer Drug Screen. Data for the mlh1 rad18 strain (AID 175); conditions: S. cerevisiae mlh1 rad18 strain growth inhibition, hits give high values
Outline: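 Genetically defined yeast (DNA repair-deficient) exposed to compounds; growth inhibition determined relative to vehicle.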

[5] = NCI Yeast Anticancer Drug Screen. Data for the rad18 strain (AID 177); conditions: S. cerevisiae rad18 mutant growth inhibition, hits give high values
Outline: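 Vehicle-treated cultures served as the baseline for scoring compound-induced growth inhibition in DNA-repair-mutant yeast.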

[6] = NCI Yeast Anticancer Drug Screen. Data for the rad52 strain (AID 147);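 further: 0% = growth of vehicle-treated control cultures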; conditions: S. cerevisiae rad52 mutant growth inhibition, hits give high values
Outline: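 The repair-mutant yeast strain was incubated with compounds, then growth was read and inhibition derived relative to vehicle.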

[7] = NCI Yeast Anticancer Drug Screen. Data for the wt1 strain (AID 149);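 further: 0% = growth of vehicle-treated wt1 cultures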; conditions: S. cerevisiae wt1 strain (SPY 50644) growth inhibition, hits give high values
Outline: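 Vehicle-normalised growth inhibition; strain wt1; compound exposure.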

[8] = NCI Yeast Anticancer Drug Screen. Data for the rad50EPP+ strain (AID 151);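 further: 0% = growth of vehicle-treated control cultures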; conditions: S. cerevisiae rad50 mutant strain, hits give high values
Outline: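 Vehicle-normalised growth inhibition; rad50EPP+ yeast strain, altered in DNA damage repair, compound-treated.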

[9] = NCI Yeast Anticancer Drug Screen. Data for the mgt1 strain (AID 153); conditions: S. cerevisiae mgt1 mutant growth inhibition, hits give high values
Outline: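 Vehicle-normalized growth inhibition is determined in mgt1 yeast, a strain selected for a defined alteration in DNA repair or cell cycle control.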

[10] = NCI Yeast Anticancer Drug Screen. Data for the rad50 strain (AID 155);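 further: 0% = growth of vehicle-only cultures of the same strain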; conditions: S. cerevisiae rad50 strain growth inhibition, hits give high values
Outline: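 A DNA repair-deficient yeast mutant serves as the test organism; compound-induced growth inhibition is calculated against vehicle-treated cells.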

[11] = NCI Yeast Anticancer Drug Screen. Data for the mec2-1 strain (AID 157); conditions: S. cerevisiae mec2-1 strain, hits give high values
Outline: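 Mutant yeast (mec2-1) grown with compound; growth inhibition relative to vehicle control reported.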

[12] = NCI Yeast Anticancer Drug Screen. Data for the rad14 strain (AID 159);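 further: 0% = growth of vehicle-treated control cultures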; conditions: S. cerevisiae rad14 strain growth inhibition, hits give high values
Outline: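 Vehicle-treated cultures served as the baseline for growth inhibition of a DNA repair-mutant yeast strain exposed to each compound.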

[13] = NCI Yeast Anticancer Drug Screen. Data for the sgs1 mgt1 strain (AID 161);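 further: 0% = growth of cultures given vehicle only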; conditions: S. cerevisiae sgs1 mgt1 strain, hits give high values
Outline: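 Growth of a repair-deficient yeast mutant was monitored after compound treatment and expressed as inhibition relative to vehicle-treated cultures.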

[14] = NCI Yeast Anticancer Drug Screen. Data for the CLN2oe strain (AID 163);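 further: 0% = growth of vehicle-only control cultures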; conditions: S. cerevisiae CLN2oe strain, hits give high values
Outline: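 Compounds are applied to yeast harbouring a defined cell-cycle control change; reduced growth compared with vehicle-treated controls gives the value.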

[15] = NCI Yeast Anticancer Drug Screen. Data for the cln2 rad14 strain (AID 165);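 further: 0% = growth equal to vehicle treated cultures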; conditions: S. cerevisiae cln2 rad14 strain, hits give high values
Outline: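 Readout is yeast growth inhibition versus vehicle-treated controls, using a strain with cln2 and rad14 alterations exposed to compound.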

[16] = NCI Yeast Anticancer Drug Screen. Data for the bub3 strain (AID 167); conditions: S. cerevisiae bub3 mutant strain, hits give high values
Outline: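 Inhibition values come from growth of compound-treated mutant yeast normalised to vehicle-treated controls.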

[17] = at 5.0 µM (retest, dose inferred, filed as 0.5)
[18] = at 50.0 µM (retest, dose inferred, filed as 5.0)

CCCCCCCCSC1=C(Cl)C(=O)C(OC)=C(OC)C1=O
growth inhibition ([1]; at 1.2 µM): -31%
growth inhibition ([1]; at 3.7 µM): -19%
growth inhibition ([1]; at 11.0 µM): -46%
growth inhibition ([1]; at 33.0 µM): -11%
growth inhibition ([1]; at 100.0 µM): 87% (active)
growth inhibition ([2]; at 1.2 µM): -38%
growth inhibition ([2]; at 3.7 µM): -31%
growth inhibition ([2]; at 11.0 µM): 6%
growth inhibition ([2]; at 33.0 µM): 27%
growth inhibition ([2]; at 100.0 µM): 78% (active)
growth inhibition ([3]; at 1.2 µM): -42%
growth inhibition ([3]; at 3.7 µM): -27%
growth inhibition ([3]; at 11.0 µM): 8%
growth inhibition ([3]; at 33.0 µM): 3%
growth inhibition ([3]; at 100.0 µM): 80% (active)
growth inhibition [4, 17]: 36%
growth inhibition [4, 18]: 84% (active)
growth inhibition ([4]; at 50.0 µM): 79.3% (active)
growth inhibition ([5]; at 1.2 µM): -15%
growth inhibition ([5]; at 3.7 µM): -26%
growth inhibition ([5]; at 11.0 µM): 1%
growth inhibition ([5]; at 33.0 µM): 58%
growth inhibition ([5]; at 100.0 µM): 85% (active)

Cc1c(Cl)c(C)c(Cl)c(O)c1Cl
growth inhibition ([6]; at 1.2 µM): 17%
growth inhibition ([6]; at 3.7 µM): 7%
growth inhibition ([6]; at 11.0 µM): 28%
growth inhibition ([6]; at 33.0 µM): 79% (active)
growth inhibition ([6]; at 100.0 µM): 98% (active)
growth inhibition ([7]; at 1.2 µM): 11%
growth inhibition ([7]; at 3.7 µM): 9%
growth inhibition ([7]; at 11.0 µM): 13%
growth inhibition ([7]; at 33.0 µM): 80% (active)
growth inhibition ([7]; at 100.0 µM): 98% (active)
growth inhibition ([8]; at 1.2 µM): -21%
growth inhibition ([8]; at 3.7 µM): -9%
growth inhibition ([8]; at 11.0 µM): -6%
growth inhibition ([8]; at 33.0 µM): 75% (active)
growth inhibition ([8]; at 100.0 µM): 93% (active)
growth inhibition ([9]; at 1.2 µM): 18%
growth inhibition ([9]; at 3.7 µM): 7%
growth inhibition ([9]; at 11.0 µM): 56%
growth inhibition ([9]; at 33.0 µM): 98% (active)
growth inhibition ([9]; at 100.0 µM): 98% (active)
growth inhibition ([10]; at 1.2 µM): -14%
growth inhibition ([10]; at 3.7 µM): -21%
growth inhibition [10, 17]: 45%
growth inhibition ([10]; at 11.0 µM): -8%
growth inhibition ([10]; at 33.0 µM): 92% (active)
growth inhibition [10, 18]: 95% (active)
growth inhibition ([10]; at 50.0 µM): 92.9% (active)
growth inhibition ([10]; at 100.0 µM): 98% (active)
growth inhibition ([11]; at 1.2 µM): -19%
growth inhibition ([11]; at 3.7 µM): 7%
growth inhibition [11, 17]: 51%
growth inhibition ([11]; at 11.0 µM): -7%
growth inhibition ([11]; at 33.0 µM): 79% (active)
growth inhibition [11, 18]: 96% (active)
growth inhibition ([11]; at 50.0 µM): 93.2% (active)
growth inhibition ([11]; at 100.0 µM): 99% (active)
growth inhibition ([12]; at 1.2 µM): 5%
growth inhibition ([12]; at 3.7 µM): 6%
growth inhibition ([12]; at 11.0 µM): 11%
growth inhibition ([12]; at 33.0 µM): 95% (active)
growth inhibition ([12]; at 100.0 µM): 99% (active)
growth inhibition [13, 17]: 2%
growth inhibition [13, 18]: 99% (active)
growth inhibition ([13]; at 50.0 µM): 90.8% (active)
growth inhibition ([14]; at 1.2 µM): 8%
growth inhibition ([14]; at 3.7 µM): -11%
growth inhibition ([14]; at 11.0 µM): 29%
growth inhibition ([14]; at 33.0 µM): 88% (active)
growth inhibition ([14]; at 100.0 µM): 99% (active)
growth inhibition [15, 17]: 32%
growth inhibition [15, 18]: 100% (active)
growth inhibition ([15]; at 50.0 µM): 93% (active)
growth inhibition ([16]; at 1.2 µM): -17%
growth inhibition ([16]; at 3.7 µM): -2%
growth inhibition [16, 17]: 27%
growth inhibition ([16]; at 11.0 µM): 12%
growth inhibition ([16]; at 33.0 µM): 76% (active)
growth inhibition [16, 18]: 100% (active)
growth inhibition ([16]; at 50.0 µM): 93% (active)
growth inhibition ([16]; at 100.0 µM): 100% (active)
growth inhibition ([1]; at 1.2 µM): -25%
growth inhibition ([1]; at 3.7 µM): -20%
growth inhibition ([1]; at 11.0 µM): 14%
growth inhibition ([1]; at 33.0 µM): 92% (active)
growth inhibition ([1]; at 100.0 µM): 99% (active)
growth inhibition ([2]; at 1.2 µM): 8%
growth inhibition ([2]; at 3.7 µM): -4%
growth inhibition ([2]; at 11.0 µM): 29%
growth inhibition ([2]; at 33.0 µM): 91% (active)
growth inhibition ([2]; at 100.0 µM): 99% (active)
growth inhibition ([3]; at 1.2 µM): 15%
growth inhibition ([3]; at 3.7 µM): 9%
growth inhibition ([3]; at 11.0 µM): 34%
growth inhibition ([3]; at 33.0 µM): 95% (active)
growth inhibition ([3]; at 100.0 µM): 99% (active)
growth inhibition ([5]; at 1.2 µM): -26%
growth inhibition ([5]; at 3.7 µM): -4%
growth inhibition ([5]; at 11.0 µM): -25%
growth inhibition ([5]; at 33.0 µM): 65%
growth inhibition ([5]; at 100.0 µM): 97% (active)

O=[N+]([O-])c1cc(Cl)ccc1S(=O)(=O)c1ccc(Cl)cc1[N+](=O)[O-]
growth inhibition ([6]; at 1.2 µM): -25%
growth inhibition ([6]; at 3.7 µM): -8%
growth inhibition ([6]; at 11.0 µM): 40%
growth inhibition ([6]; at 33.0 µM): 86% (active)
growth inhibition ([6]; at 100.0 µM): 78% (active)
growth inhibition ([7]; at 1.2 µM): -13%
growth inhibition ([7]; at 3.7 µM): -19%
growth inhibition ([7]; at 11.0 µM): 0%
growth inhibition ([7]; at 33.0 µM): 85% (active)
growth inhibition ([7]; at 100.0 µM): 78% (active)
growth inhibition ([8]; at 1.2 µM): -6%
growth inhibition ([8]; at 3.7 µM): 20%
growth inhibition ([8]; at 11.0 µM): 55%
growth inhibition ([8]; at 33.0 µM): 72% (active)
growth inhibition ([8]; at 100.0 µM): 64%
growth inhibition ([9]; at 1.2 µM): -29%
growth inhibition ([9]; at 3.7 µM): -27%
growth inhibition ([9]; at 11.0 µM): 0%
growth inhibition ([9]; at 33.0 µM): 84% (active)
growth inhibition ([9]; at 100.0 µM): 78% (active)
growth inhibition ([10]; at 1.2 µM): -31%
growth inhibition ([10]; at 3.7 µM): -21%
growth inhibition [10, 17]: 14%
growth inhibition ([10]; at 11.0 µM): 41%
growth inhibition ([10]; at 33.0 µM): 90% (active)
growth inhibition [10, 18]: 92% (active)
growth inhibition ([10]; at 50.0 µM): 76.8% (active)
growth inhibition ([10]; at 100.0 µM): 81% (active)
growth inhibition ([11]; at 1.2 µM): -12%
growth inhibition ([11]; at 3.7 µM): 10%
growth inhibition [11, 17]: 4%
growth inhibition ([11]; at 11.0 µM): 20%
growth inhibition ([11]; at 33.0 µM): 89% (active)
growth inhibition [11, 18]: 93% (active)
growth inhibition ([11]; at 50.0 µM): 83% (active)
growth inhibition ([11]; at 100.0 µM): 84% (active)
growth inhibition ([12]; at 1.2 µM): -15%
growth inhibition ([12]; at 3.7 µM): -11%
growth inhibition ([12]; at 11.0 µM): 25%
growth inhibition ([12]; at 33.0 µM): 88% (active)
growth inhibition ([12]; at 100.0 µM): 81% (active)
growth inhibition [13, 17]: 16%
growth inhibition [13, 18]: 91% (active)
growth inhibition ([13]; at 50.0 µM): 84.3% (active)
growth inhibition ([14]; at 1.2 µM): -2%
growth inhibition ([14]; at 3.7 µM): -4%
growth inhibition ([14]; at 11.0 µM): 9%
growth inhibition ([14]; at 33.0 µM): 82% (active)
growth inhibition ([14]; at 100.0 µM): 79% (active)
growth inhibition [15, 17]: 13%
growth inhibition [15, 18]: 91% (active)
growth inhibition ([15]; at 50.0 µM): 79.9% (active)
growth inhibition ([16]; at 1.2 µM): -21%
growth inhibition ([16]; at 3.7 µM): 7%
growth inhibition [16, 17]: 73% (active)
growth inhibition ([16]; at 11.0 µM): 80% (active)
growth inhibition ([16]; at 33.0 µM): 93% (active)
growth inhibition [16, 18]: 94% (active)
growth inhibition ([16]; at 50.0 µM): 83.7% (active)
growth inhibition ([16]; at 100.0 µM): 90% (active)
growth inhibition ([1]; at 1.2 µM): 0%
growth inhibition ([1]; at 3.7 µM): 4%
growth inhibition ([1]; at 11.0 µM): 21%
growth inhibition ([1]; at 33.0 µM): 88% (active)
growth inhibition ([1]; at 100.0 µM): 84% (active)
growth inhibition ([3]; at 1.2 µM): -3%
growth inhibition ([3]; at 3.7 µM): 13%
growth inhibition ([3]; at 11.0 µM): 35%
growth inhibition ([3]; at 33.0 µM): 91% (active)
growth inhibition ([3]; at 100.0 µM): 84% (active)
growth inhibition [4, 17]: 25%
growth inhibition [4, 18]: 91% (active)
growth inhibition ([4]; at 50.0 µM): 80.8% (active)
